Screen size: about 96,000 compounds; about 1,200 (1.2%) were called active. Cut-off read from the data, not from the text of the source: active = activation fold above about 2; inactive = the rest. Only a selection was taken, and actives are over-represented in it overall.
target: Alkaline phosphatase, placental type (Homo sapiens) (UniProt P05187); test: PLAP enzyme activators, biochemical, luminescence, HTS (AID 696); conditions: purified PLAP enzyme, luminescent substrate read-out; at 20 µM; active compounds read high
Sequence (P05187 whole entry, looked up): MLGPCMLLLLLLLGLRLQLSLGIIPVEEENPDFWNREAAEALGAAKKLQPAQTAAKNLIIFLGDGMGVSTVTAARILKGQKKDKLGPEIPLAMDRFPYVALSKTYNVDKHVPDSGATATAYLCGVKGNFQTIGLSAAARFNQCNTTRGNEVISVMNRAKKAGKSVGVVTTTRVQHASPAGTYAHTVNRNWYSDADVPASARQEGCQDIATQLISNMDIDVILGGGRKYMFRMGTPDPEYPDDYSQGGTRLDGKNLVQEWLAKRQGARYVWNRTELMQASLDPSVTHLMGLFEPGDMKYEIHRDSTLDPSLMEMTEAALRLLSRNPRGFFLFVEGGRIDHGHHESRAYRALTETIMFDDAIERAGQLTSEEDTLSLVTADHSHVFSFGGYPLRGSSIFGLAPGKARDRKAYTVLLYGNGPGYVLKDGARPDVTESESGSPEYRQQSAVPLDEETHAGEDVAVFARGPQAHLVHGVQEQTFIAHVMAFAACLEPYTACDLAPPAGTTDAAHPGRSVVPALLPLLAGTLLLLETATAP

| Compound | activation fold |
| --- | --- |
| O=S(=O)(NC1CCCCC1)c1ccc(F)c2ccccc12 | 0.7 (inactive) |
| O=C1c2ccccc2C(=O)N1CC1c2ccccc2CCN1S(=O)(=O)c1ccccc1 (centres undefined) | 1.2 (inactive) |
| Cc1ccc(C(C(=O)NC2CCCC2)N(Cc2ccco2)C(=O)CCC(=O)Nc2ccccn2)cc1 (centres undefined) | 1.7 (inactive) |
| CCOC(=O)c1c(NC(=O)CCl)sc(C(=O)N(CC)CC)c1C | 1.7 (inactive) |
| CCN1CCC(=NNC(=O)c2ccc(C)c([N+](=O)[O-])c2)CC1 | 1.3 (inactive) |
| COc1ccc([N+](=O)[O-])cc1N(CC(O)Cn1nnc2ccccc21)S(=O)(=O)c1ccc(C)cc1 (centres undefined) | 1.4 (inactive) |
| O=C(/C=C/NNC(=O)c1cccc(Br)c1)c1ccccc1 | 2 (active) |
| S=C(NCc1cccs1)Nc1ccc(Cl)cc1 | 0.9 (inactive) |
| O=C(Nc1nnc(SCc2ccccc2)s1)c1ccco1 | 1.1 (inactive) |
| Cc1[nH][nH]c(=O)c1C(c1ccc(-c2ccc(Cl)cc2)o1)c1c(C)[nH][nH]c1=O | 2.2 (active) |
| O=C(CCOc1ccccc1)NCc1ccccc1 | 0.8 (inactive) |
| COc1ccccc1Nc1nc(N)nc(CN(C)C2CCCCC2)n1 | 1.3 (inactive) |
| CN(C(=O)CSc1nnc(N)s1)c1c(N)n(Cc2ccccc2)c(=O)[nH]c1=O | 1.1 (inactive) |
| Cc1cccc(NC(=O)CSc2nnc(CCCCCNC(=O)OC(C)(C)C)o2)c1C | 2.4 (active) |
| O=C(CN1C(=O)COc2ccccc21)NCCN1CCc2ccccc2C1 | 1.3 (inactive) |
| Cc1occc1C(=O)Nc1nnc(-c2ccncc2)s1 | 1 (inactive) |
| Cc1ccc(NC(=O)N2CCC(O)(c3cccnc3)CC2)cc1 | 0.9 (inactive) |
| O=C(Nc1ccc2ccccc2c1)Nc1ccc2snnc2c1 | 0.9 (inactive) |
| CCOc1ccccc1N(CC(=O)NC1CCCCC1)C(=O)CCCC(=O)Nc1ccccn1 | 2 (active) |
| Cc1ccc(NC(=S)NC(NC(=O)Cc2cccc3ccccc23)C(Cl)(Cl)Cl)cc1 (centres undefined) | 0.6 (inactive) |
| O=C(NCCN1C(=O)C2C3C=CC(C3)C2C1=O)Nc1ccccn1 (centres undefined) | 1.1 (inactive) |
| CC(Oc1ccc2ccccc2c1)C(=O)NNC(=S)NC(=O)c1ccco1 (centres undefined) | 2.6 (active) |
| COc1ccc(C(=O)NC(=S)NNC(=O)CCc2ccccc2)cc1 | 1 (inactive) |
| Cc1cccc(NC(=S)Nc2ccc(Br)cc2)c1 | 1.2 (inactive) |
| CCNC(=S)NNC(=O)Cc1ccccc1 | 1.3 (inactive) |
| CC(Oc1ccc(F)cc1F)C(=O)/C=C/N(C)C (centres undefined) | 1.2 (inactive) |

| Compound | activation fold |
| --- | --- |
| CN(C)Cc1ccccc1C1(O)c2ccccc2CSc2ccccc21 (centres undefined) | 1.1 (inactive) |
| COc1ccc(OCC(=O)NNC(=O)c2ccc(-c3ccccc3)cc2)cc1 | 1.5 (inactive) |
| Cc1cc([N+](=O)[O-])ccc1NCc1cccc([N+](=O)[O-])c1 | 1 (inactive) |
| CCC(=O)Nc1ccc(C(=O)Nc2cc(C)on2)cc1 | 0.9 (inactive) |
| Cc1cc(C(=O)OC(C)C(=O)Nc2cccc(S(=O)(=O)N3CCOCC3)c2)c(C)o1 (centres undefined) | 1.7 (inactive) |
| COc1ccc(NC(=O)CN2CCN(S(=O)(=O)c3ccc(F)cc3)CC2)cc1Cl | 1.1 (inactive) |
| O=P(O)(CP(=O)(c1ccccc1)c1ccccc1)c1ccccc1O | 1 (inactive) |
| CCCCCCNCCn1cnc2c(N)ncnc21 | 0.9 (inactive) |
| COC(=O)C(C)n1cnc2c(nnn2-c2cccc(Cl)c2)c1=O (centres undefined) | 0.9 (inactive) |
| Oc1c(C(c2cccs2)N2CCN(c3ccc(F)cc3)CC2)sc2ncnn12 (centres undefined) | 2 (active) |
| CCOC(=O)c1c(NC(=O)CCCN2CCOCC2)sc2c1CC(C)(C)OC2 | 1.5 (inactive) |
| COc1ccc(C2CC(=O)n3c(nc4ccccc43)S2)cc1OC (centres undefined) | 1.1 (inactive) |
| Cc1[nH]n(-c2cccc(Cl)c2)c(=O)c1-c1ccc(Cl)cc1 | 1 (inactive) |
| O=C(NCCCCCCCCCNC(=O)C(F)(F)F)C(F)(F)F | 0.9 (inactive) |
| CC(=O)NS(=O)(=O)c1ccc(NC(=S)NC(=O)C(C)(C)C)cc1 | 1.1 (inactive) |
| O=C(Nc1nnc(C2CC2)s1)c1ccccn1 | 2.3 (active) |
| COc1ccc(C(=O)NNC(=O)c2cnccn2)cc1[N+](=O)[O-] | 2.8 (active) |
| COC(=O)c1ccccc1NC(=O)CN(Cc1ccc(Cl)cc1)S(C)(=O)=O | 1.5 (inactive) |
| CCNc1nc(N)nc(-c2cc(Cl)ccc2OC)n1 | 1 (inactive) |
| Cc1c(C(=O)N2CCOCC2)[nH]c2ccc(OCc3ccccc3)cc12 | 2 (active) |
| O=c1c2ccccc2nc(CSc2nnnn2-c2ccccc2)n1-c1ccccc1 | 0.9 (inactive) |
| O=C(OCC(=O)c1cccs1)C1=COCCO1 | 0.9 (inactive) |
| Oc1c(C(c2ccccn2)N2CCOCC2)ccc2cccnc12 (centres undefined) | 2.2 (active) |
| CO/N=C(/CS(=O)(=O)c1ccc(Br)cc1)c1ccc(OC)cc1 | 1.6 (inactive) |
| CCCc1ccc(OCC(=O)NNC(=S)NC(=O)c2ccco2)cc1 | 1.2 (inactive) |
| COc1ccc(C)cc1S(=O)(=O)NCCc1ccccc1 | 0.8 (inactive) |

| Compound | activation fold |
| --- | --- |
| Cc1ccc(-c2cnc(NC(=O)CCC(=O)N(C)Cc3ccccc3)n2C)cc1 | 1.5 (inactive) |
| COc1ccc(COC(=O)c2n[nH]c3ccccc23)cc1F | 1.4 (inactive) |
| O=C(c1cccnc1NCc1ccccc1)N1CCOCC1 | 0.9 (inactive) |
| CCOC(=O)c1nn(-c2cccc(C)c2)cc1C(=O)c1ccccc1 | 1.8 (inactive) |
| COc1ccc(C2SCCN2S(=O)(=O)c2ccccc2)cc1OC (centres undefined) | 1.3 (inactive) |
| COc1cc2c(cc1NC(=O)CN1CCN(S(=O)(=O)c3ccc(F)cc3)CC1)oc1ccccc12 | 2.2 (active) |
| CC(C)NC(=O)NC(=O)COC(=O)c1ccc(NC(=O)CC#N)cc1 | 1.4 (inactive) |
| COc1cccc2sc(Nc3nc(C)c(C(C)=O)s3)nc12 | 2.4 (active) |
| CCCOc1ccc(C2NC(=O)NC(c3ccccc3)=C2C(C)=O)cc1OCC (centres undefined) | 0.9 (inactive) |
| COc1ccc(S(=O)(=O)Nc2ccc3oc(C)c(C(C)=O)c3c2)cc1 | 1.3 (inactive) |
| CCn1c(C)nc2cc(C(=O)NNS(=O)(=O)c3ccc(C)cc3C)ccc21 | 1 (inactive) |
| Cn1c(N)c(C(=O)COC(=O)C23CC4CC(CC(C4)C2)C3)c(=O)n(C)c1=O | 1.9 (inactive) |
| O=C(CN1C(=O)CC(c2ccccc2)=Nc2ccccc21)NC1CCCCC1 | 1 (inactive) |
| Cc1sc(NC(=S)NC(=O)c2cccs2)nc1-c1ccc(CC(C)C)cc1 | 1.5 (inactive) |
| CCCN1CCN(CCCNC(=O)CN2C(=O)COc3ccccc32)CC1 | 1.2 (inactive) |
| Cc1cccc(NC(=O)CSC(N)=O)c1C | 1.7 (inactive) |
| Cn1c(SCC(=O)NC2CCCCC2)nnc1-c1cc2ccccc2o1 | 1.1 (inactive) |
| CCc1ccccc1NC(=O)CSc1nnc([C@@H](NC(=O)OC(C)(C)C)C(C)CC)o1 (some centres undefined) | 2 (active) |
| CCOC(=O)N1CCN(C(c2cccnc2)c2ccc3cccnc3c2O)CC1 (centres undefined) | 2.2 (active) |
| COc1cccc(OCc2cc(/C=N/NC(=O)c3nc(Cl)c(Cl)c(N)c3Cl)ccc2OC)c1 | 1.5 (inactive) |
| CCOC(=O)Cc1csc(NC(NC(=O)OCC)(C(F)(F)F)C(F)(F)F)n1 | 0.9 (inactive) |
| COc1ccc(NC(C)=O)cc1NC(=O)CN1CCN(C2c3ccccc3-c3ccccc32)CC1 | 2.8 (active) |
| CCOc1cc(N2CCOCC2)c(OCC)cc1NC(=O)COc1cccc2cccnc12 | 1.4 (inactive) |
| COc1ccccc1NS(=O)(=O)N(C)C | 0.8 (inactive) |
| CCOC(=O)C1=C(CNC2CCCCC2)NC(=O)NC1c1cc(C)ccc1C (centres undefined) | 1.1 (inactive) |
| CN(Cc1ccccc1)c1nc2c(c(=O)[nH]c(=O)n2C)n1CCSc1nc2ccccc2[nH]1 | 2 (active) |

| Compound | activation fold |
| --- | --- |
| COc1cccc(N2C(=O)CC(N3CCN(S(=O)(=O)c4ccccc4)CC3)C2=O)c1 (centres undefined) | 1.4 (inactive) |
| CCN(CC)C(=O)CSC1c2ccccc2C(=O)N1c1ccccc1 (centres undefined) | 1.1 (inactive) |
| C=C(C)COc1ccc(-c2n[nH]c(C)c2-c2ccccc2OC)c(O)c1 | 1 (inactive) |
| O=C(CCCOc1ccccc1)NCc1ccco1 | 1.1 (inactive) |
| Cc1ccc(C(=O)Nc2c(C#N)c(C)c(C)n2Cc2ccccc2)cc1 | 0.9 (inactive) |
| NC(CSC12CC3CC(CC(C3)C1)C2)C(=O)O (centres undefined) | 2 (active) |
| Cc1[nH][nH]c(=O)c1N=Nc1ccccc1 | 1.1 (inactive) |
| O=C(CNC(=O)c1ccccc1)NCC(=O)OCc1ccc(Cl)cc1 | 0.9 (inactive) |
| O=C1C2C3C=CC(C4CC34)C2C(=O)N1/N=C/c1ccc(-c2ccccc2[N+](=O)[O-])o1 (centres undefined) | 0.9 (inactive) |
| O=C(NCCC1=CCCCC1)C1CCN(Cc2cnn(-c3ccccc3)c2-n2cccc2)CC1 | 2.3 (active) |
| Cc1cccc(N2C(=O)c3cccnc3C2=O)c1 | 1 (inactive) |
| CC(OC(=O)CN1C(=O)C2CCCCC2C1=O)C(=O)Nc1ncc(Cl)cc1Cl (centres undefined) | 0.9 (inactive) |
| CC1CC(C)CN(C/C=C/c2ccccc2[N+](=O)[O-])C1 (centres undefined) | 1.2 (inactive) |
| CN(C)C(CNC(=O)CCCOc1ccccc1)c1ccco1 (centres undefined) | 2 (active) |
| CC1CCCN(C(C(=O)Nc2ccc(C(C)C)cc2)c2ccc3c(c2)OCO3)C1 (centres undefined) | 1.6 (inactive) |
| Cc1cc(C)cc(OCc2nnc(SCC(=O)Nc3ccccc3)o2)c1 | 0.8 (inactive) |
| Cc1ccc(F)c(NC(=O)CCc2ccccc2)c1 | 0.9 (inactive) |
| Cn1c(Cc2cccc3ccccc23)nnc1SCC(=O)N1CCN(c2cccc(Cl)c2)CC1 | 1.5 (inactive) |
| c1ccc(CCc2nc(-c3ccncc3)no2)cc1 | 0.9 (inactive) |
| CCOC(=O)c1[nH]c2ccc(OC)cc2c1NC(=O)N1CCOCC1 | 1.1 (inactive) |
| CCOc1ccc(Nc2nc(Cc3nnc(SCC(=O)c4ccc(C)cc4)o3)cs2)cc1 | 0.7 (inactive) |
| O=C(Nc1nnc(CCOCCOCCc2nnc(NC(=O)c3ccco3)s2)s1)c1ccco1 | 2 (active) |
| Clc1ccc(-c2nnc(-c3ccccc3)nc2N2CCSCC2)cc1 | 1.4 (inactive) |
| CCOc1ccc(C(=O)NC(C(=O)NCc2ccccn2)C(C)C)cc1 (centres undefined) | 0.9 (inactive) |
| O=C(COc1ccc(Cl)cc1)N1CCN(S(=O)(=O)c2ccc(Cl)cc2)CC1 | 1.1 (inactive) |
| CCN(CC)S(=O)(=O)c1ccc2nc(CSc3nnnn3-c3ccc(O)cc3)[nH]c2c1 | 2.7 (active) |

From PubChem BioAssay AID696 (Sanford-Burnham Center for Chemical Genomics, 2007)
